# Only some compounds are listed: those with a hit (about 1.2% of all), similar ones and a draw of the others.
# Y pestis TopoI = Yersinia pestis topoisomerase I inhibitors, primary screen, biochemical, cleavage product accumulation, plate reader, single point. Y. pestis Topo-I cleavage product accumulation. activity, % at 10 µM. 360,000 tested, 0.064% active. AID 504884, 2011; in the data active = activity above about 50%, passing the limit was not always enough
# VHR inh abs = VHR1 phosphatase inhibitors, primary screen, biochemical, absorbance, uHTS | Dual specificity protein phosphatase 3 (Homo sapiens), P51452 | recombinant VHR phosphatase, pNPP absorbance | inhibition, % at 13.3 µM | 290,000 tested, 0.52% active; in the data active = inhibition above about 50%
# Target sequence (P51452 whole entry, looked up): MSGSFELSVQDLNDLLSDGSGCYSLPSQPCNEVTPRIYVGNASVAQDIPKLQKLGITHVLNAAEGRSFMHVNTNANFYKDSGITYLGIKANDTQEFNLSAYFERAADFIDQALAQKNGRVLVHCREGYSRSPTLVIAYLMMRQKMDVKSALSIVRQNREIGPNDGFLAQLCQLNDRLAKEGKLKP
# BH1578 lux ind = inducers of Vibrio cholerae quorum light production without autoinducers, primary screen, BH1578 luxS cqsA deficient, single point | V. cholerae BH1578 lux reporter, luminescence, 6 h | activation, % at 18.7 µM | 350,000 tested, 0.16% active; in the data active = activation mostly above about 9.7%, no sharp cut-off
# PfHsp40 rescue = rescue of yeast from PfHsp40 toxicity, primary screen, S. cerevisiae, ATP luminescence; growth rescue, % at 12.5 µM; S. cerevisiae expressing PfHsp40, growth rescue; 340,000 tested, 0.68% active; AID 504582, 2011; in the data active = growth rescue above about 28%, passing the limit was not always enough;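 also: yeast W303a lacking pdr1 and pdr3 grown in galactose medium; growth measured after three days at 30 °C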
# Mtb BioA inh = M. tuberculosis BioA enzyme inhibitors, primary screen, biochemical, plate reader, single point, HTS; 360,000 tested, 0.096% active; 7,8-diaminopelargonic acid synthase BioA (Mycobacterium tuberculosis); purified M. tuberculosis BioA enzyme; inhibition, % at 9.99 µM; in the data active = inhibition above about 40%
# TcdB inh = TcdB glycohydrolase inhibitors, primary screen, biochemical, single point, plate reader; 350,000 tested, 0.24% active; TcdB glycohydrolase enzymatic assay; inhibition, % at 9.99 µM; AID 652162, 2013; in the data active = inhibition above about 10%
# Numbers stand for hits; n = inactive; x = no result shown.
SMILES,Y pestis TopoI,VHR inh abs,BH1578 lux ind,PfHsp40 rescue,Mtb BioA inh,TcdB inh
CCCCSc1nc(C)cc(SCC(=O)N/N=C/c2cccc(OC)c2O)n1,n,n,n,103.5,n,x
CC1=CC2=NC(=O)/C(=C\c3cccn3CCOc3cccc(C)c3)C(=N)N2O1,n,n,n,44,x,n
CSc1ccc(/C=N/NC(=O)c2ccc(O)cc2)cc1,n,59.9,n,n,x,n
O=C(NNC(=S)NC1CCCCC1)c1ccc2c(c1)OCO2,n,n,n,n,n,n
CC(C)C1S/C(=N/N=C/c2ccco2)NC1=O (stereo not drawn),n,n,n,58.1,n,x
COc1ccc(C(=O)COC(=O)CCN2C(=O)C3C4CCC(C4)C3C2=O)cc1 (stereo not drawn),n,n,n,n,x,n
Cn1c(=O)c2[nH]cnc2n(C)c1=O,n,n,n,n,n,n
CNC(=O)C[C@H]1CC[C@@H]2[C@@H](COc3ccc(NC(=O)C4CC4)cc3C(=O)N2C)O1,x,x,x,x,n,x
CCCCN(C(=O)C1CCN(C(=O)c2ccccc2C)CC1)c1c(N)n(CCC)c(=O)[nH]c1=O,n,x,n,n,x,n
CC(C)NC(=O)N1C[C@H]2[C@@H](c3ccccc31)[C@@H](CO)N2Cc1ccccn1,x,x,x,x,n,x
COc1ccc(-c2cc(=O)oc3c(C)c(O)c(CN(C)C)cc23)cc1,n,n,n,45,n,x
CC1(C)Cc2c(sc3ncn(N)c(=N)c23)CO1,n,n,n,n,n,x
O=C(COC(=O)c1cnc(Cl)c(Cl)c1)NCCC1=CCCCC1,n,n,n,30.4,x,n
Cn1nnnc1N=N/C(=N/Nc1ccccc1)c1ccccc1,n,n,n,233.7,n,n
COc1ccc(OCc2cc(C(=O)NCCN3CCCc4ccccc43)no2)c(Cl)c1,n,n,n,n,n,n
CCS(=O)(=O)c1nc2ccccc2n1CC(=O)N1CCOCC1,n,n,n,n,n,x
O=C(Nc1ccc2c(c1)OCO2)N1CCN(c2ccc(F)cc2)CC1,n,57,n,n,x,n
O=C(CS(=O)(=O)c1cn(Cc2ccc(Cl)cc2)c2ccccc12)N1CCCC1,n,n,n,n,n,n
CC(C)NC(=O)N1CC[C@@H]2[C@@H](CO)N(C)c3ccc(-c4ccc(F)cc4)cc3[C@@H]21,x,x,x,x,x,12
CN(CC(=O)Nc1ccccc1-c1ccccc1)C1CCCCC1,58,n,n,n,n,x
O=C(N/N=C/C(Br)=C/c1ccccc1)C(O)c1ccccc1 (stereo not drawn),n,n,n,n,n,n
CCN(CC)S(=O)(=O)c1cccc(C(=O)NC2=NCCS2)c1,n,n,n,n,n,n
CCNC(=O)C[C@H]1CC[C@@H]2[C@H](COc3ccc(NC(C)=O)cc3C(=O)N2C)O1,x,x,x,x,n,12
Nc1c(C(=O)c2ccccc2)sc2c1c(=O)[nH]c(=O)n2-c1ccccc1,n,n,n,n,n,x
CCC1CCCCN1CCCNC(=O)c1ccc(/C=C2/Sc3ccccc3NC2=O)cc1 (stereo not drawn),n,n,n,n,n,n
SMILES,Y pestis TopoI,VHR inh abs,BH1578 lux ind,PfHsp40 rescue,Mtb BioA inh,TcdB inh
O=C(NCCc1nc2ccccc2[nH]1)c1ccc(Cl)c([N+](=O)[O-])c1,n,n,n,n,x,n
Cc1c2cc[n+](CCN3CCCCC3)cc2c(C)c2c1[nH]c1ccc(O)cc12,n,x,n,53,x,x
Nc1cc2c(cc1[N+](=O)[O-])-c1ccccc1C2=NO,n,x,n,73,x,n
CCc1[nH]nc(C(=O)N2CCCC(C(=O)c3cccc(OC(C)C)c3)C2)c1C (stereo not drawn),n,55.5,n,n,n,n
C[C@@H](NC(=O)[C@@H]1[C@@H](CO)[C@@H]2Cn3c(ccc(C4=CCCC4)c3=O)[C@@H]2N1C)c1ccccc1,x,x,x,x,n,n
Oc1ccc(CCc2ccccn2)cc1,n,x,n,x,n,13.9
CCOc1ccc(NC(=O)c2ccc(CC)s2)c([N+](=O)[O-])c1,n,n,n,n,n,10.3
O=C(/C=C/NNC(=O)c1ccccc1)c1ccccc1,n,52,n,n,n,x
CCC1CCCCN1CCCNC(=O)c1ccc2c(c1)NC(=O)CS2 (stereo not drawn),n,56,n,n,n,n
O=C(O)c1ccc(N/N=C/c2cccc(C(F)(F)F)c2)cc1,n,n,n,64,n,n
Cc1ccc2nc(-c3ccc(SCC(=O)N4CCc5ccccc54)nc3)[nH]c2c1,n,n,n,n,x,n
O=C(CN1C(=O)S/C(=C\C=C\c2ccccc2)C1=O)NC1CCS(=O)(=O)C1 (stereo not drawn),n,n,n,n,n,n
Fc1ccccc1COc1ccc(Br)cc1CNCc1ccncc1,n,n,n,242,n,x
Cc1csc(NC(=O)C(C)Oc2ccc(Cl)cc2C)n1 (stereo not drawn),n,x,n,60.4,n,n
COc1cccc(C(=O)Nc2cccc3c2ccc2cccn23)c1,n,n,n,n,x,n
Cc1ccc2oc(C(=O)N(Cc3ccncc3)CC3CCCO3)c(C)c2c1 (stereo not drawn),n,n,n,n,n,n
Clc1cccc(CON/C=N/c2ncnc3sccc23)c1,n,n,n,811.6,n,x
O=C(Cn1cc(COc2ccc(Cl)c(Cl)c2)nn1)NS(=O)(=O)c1ccccc1OC(F)(F)F,n,x,n,x,n,11.0
CN1C(=O)CSc2ccc(NC(=O)N3CCc4ccccc43)cc21,n,n,n,n,n,16
COc1cccc(-n2c(SCC(=O)N3CCOCC3)nnc2-c2c[nH]c3ccccc23)c1,n,n,n,n,n,11
COc1ccc(OC)c2sc(Cl)nc12,n,n,n,n,x,n
COc1ccc(S(=O)(=O)Nc2cccc3c2O[C@@H](CN(C)Cc2ccc(Oc4ccccc4)cc2)[C@H](C)CN([C@H](C)CO)C3=O)cc1,x,x,x,x,n,n
O=C(NCc1ccccn1)C(=O)NCC1OCCN1S(=O)(=O)c1ccc(Br)cc1 (stereo not drawn),n,n,n,n,n,n

# Bioassay records deposited in PubChem BioAssay by several laboratories.
